Experiment [1] can be described thus: APR_HepG2_CellCycleArrest_1hr: Apredica 1-hour HepG2 Assay for Cell Cycle Arrest (AID 2282666). Particulars: high-content imaging, actives raise or lower the signal. The method, boiled down:
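HepG2 cells exposed for 1 h to 0.39–200 uM compound (0.5% DMSO). Fixed, Hoechst-stained nuclei imaged by ArrayScan; DNA content quantified by Cell Cycle analysis; bidirectional fit against DMSO.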

A short description of experiment [2]: ACEA_ER_80hr: ACEA Biosciences xCELLigence Real-Time Cell Analysis on Estrogen Receptor Agonism for Proliferation (AID 2282667; active = hit-call score of the fitted dose curve at least 0.9, where 1 is the maximum). Particulars: T47D proliferation, impedance (xCELLigence), 80 h. The method, boiled down: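 Cell-growth kinetics were measured by impedance in T47D cells treated continuously with compound (top 100 uM final, 1:4 steps, 8 points). Activity at 80 h was scored as signal gain over the DMSO baseline.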

Experiment [3] can be described thus: APR_HepG2_MicrotubuleCSK_1hr: Apredica 1-hour HepG2 Assay for Microtubule CSK Stabilty (AID 2282669). Particulars: HepG2 microtubule cytoskeleton imaging, actives raise or lower the signal. In a few lines:
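HepG2 cells exposed 1 h to 0.39–200 uM compound (0.5% DMSO, duplicates), then formaldehyde-fixed, permeabilized and immunostained for alpha-tubulin with Hoechst nuclei. Imaged by ArrayScan high-content analysis; bidirectional fit versus DMSO.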

Experiment [4] in a line: APR_HepG2_NuclearSize_1hr: Apredica 1-hour HepG2 Assay for Nuclear Size (AID 2282670). The conditions noted are these: high-content imaging, actives raise or lower the signal. The method, boiled down:
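HepG2 cells dosed 1 hr with 0.39–200 uM compound (0.5% DMSO), formaldehyde-fixed, Hoechst 33342-stained and imaged at 20x; nuclear diameter from nuclear stain, fitted bidirectionally against DMSO.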

Experiment [5] in a line: APR_HepG2_p53Act_1hr: Apredica 1-hour HepG2 Assay for p53 Activation (AID 2282671). Particulars: high-content imaging, actives raise or lower the signal. In a few lines:
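HepG2 cells treated 1 h with compound at 0.39–200 uM (10 concentrations, duplicate) in 0.5% DMSO. Formaldehyde-fixed, permeabilised cells immunostained for p53 with Hoechst 33342; high-content imaging, bidirectional fit versus DMSO.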

A short description of experiment [6]: APR_HepG2_MitoticArrest_1hr: Apredica 1-hour HepG2 Assay for Mitotic Arrest (AID 2282672). The conditions noted are these: high-content imaging, actives raise or lower the signal. The method, boiled down: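 HepG2 cells exposed 1 hr to compounds at 0.39–200 uM (0.5% v/v DMSO final), then fixed in 3.7% formaldehyde and immunostained for phospho-histone H3 with Hoechst 33342. Mitotic arrest scored by automated fluorescence imaging, fitted bidirectionally versus DMSO.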

A short description of experiment [7]: APR_HepG2_MitoMass_1hr: Apredica 1-hour HepG2 Assay for Mitochondrial Mass (AID 2282674). The conditions noted are these: high-content imaging, actives raise or lower the signal. In a few lines: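 HepG2 cells dosed 1 hr with 0.39-200 uM compound (0.5% DMSO), duplicate wells. Mitochondria stained with 250 nM MitoTracker Red CMXRos for 30 min before formaldehyde fixation, imaged at 20x by ArrayScan; bidirectional fit versus DMSO.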

A short description of experiment [8]: APR_HepG2_MitoMembPot_1hr: Apredica 1-hour HepG2 Assay for Mitochondrial Membrane Potential (AID 2282675). The conditions noted are these: imaging, actives raise or lower the signal. In a few lines:
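HepG2 cells dosed 1 hour with 0.39–200 uM compound in duplicate, 0.5% DMSO final. MitoTracker Red CMXRos (250 nM, 30 min) loaded before formaldehyde fixation; fluorescence quantified by high-content imaging, bidirectional fitting versus DMSO.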

Experiment [9] in a line: APR_HepG2_P-H2AX_1hr: Apredica 1-hour HepG2 Assay for H2AX Phosphorylation (AID 2282673). Particulars: high-content imaging, actives raise or lower the signal. In a few lines:
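HepG2 dosed 1 hr at 0.39-200 uM (0.5% DMSO final), duplicate. Fixed in 3.7% formaldehyde, Triton permeabilized, immunostained for phospho-histone H2A.x (1:200) with Hoechst 33342; ArrayScan 20x imaging, bidirectional fit vs DMSO.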

Values joined by “and” are separate entries in the source; they are usually repeats but may differ in a detail not shown here. Equal entries are not always repeated. Results filed as inconclusive are left out. More than one record can exist for a structure, and the calls need not agree. Active and inactive are the calls of the source. The calls were made as follows, unless noted: active = hit-call score of the fitted dose curve at least 0.9, where 1 is the maximum; inactive = score below 0.9.

With `COc1cnc(OC)n2nc(NS(=O)(=O)c3c(OCC(F)F)cccc3C(F)(F)F)nc12`, the compound was classed as inactive in experiment [1], in experiment [2], in [3], in [4], in experiment [5] and in experiment [6]. Moreover, the compound was called inactive in [7] and in [8].
In the case of `C=CC1(C)OC(=O)N(c2cc(Cl)cc(Cl)c2)C1=O` (configuration not stated), the result in experiment [1], in experiment [2], in [3], in experiment [4], in experiment [5] and in experiment [6] was inactive. The result in experiment [7] and in experiment [8] was inactive.
As to `CON(C)C(=O)Nc1ccc(Cl)c(Cl)c1`, the compound was classed as inactive in experiment [1], in experiment [2], in experiment [3], in experiment [4], in [5] and in experiment [6]. Besides, the outcome in experiment [7] and in experiment [8] was inactive.
`N#CC(CCc1ccc(Cl)cc1)(Cn1cncn1)c1ccccc1` (configuration not stated): the compound was called inactive in experiment [1], in experiment [2], in experiment [3], in experiment [5], in experiment [6] and in [7]. Besides, in experiment [8], the compound was classed as inactive.
As to `CN(C)C(=S)SSC(=S)N(C)C`, the compound was classed as inactive in experiment [1], in experiment [3], in [5], in [6], in experiment [7] and in experiment [8]. In addition, the AC50 in [2] was 2.06 µM (active).
Take `CCOP(=S)(OCC)SCn1c(=O)oc2cc(Cl)ccc21`: the compound was called inactive in [1], in [2], in experiment [3], in [5], in experiment [6] and in experiment [7]. For the same compound, the call in [8] was inactive.
Consider `O=C(O)c1nc(Cl)ccc1Cl`, for which the outcome in experiment [1], in [2], in experiment [3], in experiment [5], in [6] and in experiment [7] was inactive. The result in experiment [8] was inactive.
For the compound `COC(=O)C(C)Oc1ccc(Oc2ccc(Cl)cc2Cl)cc1` (configuration not stated), the compound was classed as inactive in experiment [1], in experiment [3], in [5], in experiment [6], in [7] and in [8].
As for `COC(=O)c1ccccc1C(=O)OC`, the compound was called inactive in [1], in experiment [2], in [3], in [5], in [6] and in experiment [7]. The result in experiment [8] was inactive.
As for `COC(=O)N(OC)c1ccccc1COc1ccn(-c2ccc(Cl)cc2)n1`, the compound was called inactive in [1], in experiment [2], in [3], in experiment [5], in experiment [6] and in experiment [7]. Also, the AC50 in experiment [8] is 0.0634 µM (active).
For `COC(=O)C=C(C)OP(=O)(OC)OC`, the result in experiment [1], in experiment [2], in experiment [3], in experiment [5], in experiment [6] and in experiment [7] was inactive. For the same compound, in [8], the call was inactive.
`COc1nc(C)nc(NC(=O)NS(=O)(=O)c2ccccc2CCC(F)(F)F)n1`: the compound was classed as inactive in [1], in experiment [3], in experiment [4], in experiment [5], in experiment [6] and in experiment [9]. Besides, the outcome in experiment [7] and in experiment [8] was inactive.
Turning to `Oc1ccccc1-c1ccccc1`, the outcome in [1], in experiment [2], in experiment [3], in experiment [5], in experiment [6] and in experiment [7] was inactive. For the same compound, in experiment [8], the result was inactive.
As for `COc1nc(C)nc(NC(=O)NS(=O)(=O)c2ccccc2Cl)n1`, the result in experiment [1], in experiment [3], in experiment [5], in experiment [6], in [7] and in [8] was inactive.
As for `COP(=S)(OC)Oc1nc(Cl)c(Cl)cc1Cl`, the outcome in experiment [1], in experiment [2], in [3], in experiment [5], in experiment [6] and in experiment [7] was inactive. Moreover, the call in [8] was inactive.
Take `O=C(Nc1ccccc1)Nc1ccnc(Cl)c1`: the result in [1], in [2], in experiment [3], in experiment [5], in [6] and in [7] was inactive. Further, the concentration at half-maximal activity (AC50) in experiment [8] is 99.5 µM (active).
For the compound `CCNc1nc(Cl)nc(NC(C)C)n1`, the compound was classed as inactive in experiment [1], in experiment [2], in experiment [3], in experiment [5], in experiment [6] and in [7]. For the same compound, in experiment [8], the outcome was inactive.
For the compound `Cc1ccc(-c2c(Cl)nc(C#N)n2S(=O)(=O)N(C)C)cc1`, the compound was classed as inactive in [1], in [3], in [5], in experiment [6] and in [7]. Moreover, the AC50 was 10.5 µM (active) in experiment [2] and 100 µM (active) in experiment [8].
Regarding `CCOc1cc(Oc2ccc(C(F)(F)F)cc2Cl)ccc1[N+](=O)[O-]`, the compound was called inactive in experiment [1], in experiment [2], in experiment [3], in [5], in experiment [6] and in [7]. Moreover, the call in [8] was inactive.
On to `N#Cc1nn(-c2c(Cl)cc(C(F)(F)F)cc2Cl)c(N)c1S(=O)C(F)(F)F` (configuration not stated), for which the compound was classed as inactive in experiment [1], in [2], in [3], in [5], in experiment [6] and in experiment [7]. In experiment [8], the AC50 is 54.4 µM (active).
With `CCOC(=O)C(Cl)Cc1cc(-n2nc(C)n(C(F)F)c2=O)c(F)cc1Cl` (configuration not stated), the compound was classed as inactive in [1], in experiment [2], in experiment [3], in experiment [5], in [6] and in [7]. For the same compound, in [8], the compound was classed as inactive.
In the case of `COc1ccc(C(c2ccc(OC)cc2)C(Cl)(Cl)Cl)cc1`, the compound was called inactive in experiment [1], in experiment [3], in experiment [5], in experiment [6] and in experiment [7]. For the same compound, the AC50 is 10.4 µM (active) and 1.41 µM (active) and 728 nM (active) in [2]; 100 µM (active) in experiment [8].
Consider `CC1=C(C(=O)Nc2ccccc2)SCCO1`, for which the compound was called inactive in [1], in experiment [2], in experiment [3], in experiment [5], in [6] and in [7]. Besides, the compound was called inactive in experiment [8].
Take `CCCCOC(=O)c1ccccc1C(=O)OCCCC`: the compound was classed as inactive in experiment [1], in [2], in experiment [3], in experiment [5], in experiment [6] and in [7]. Also, the call in experiment [8] was inactive.
`COP(N)(=O)SC` (configuration not stated): the outcome in experiment [1], in [2], in experiment [3], in [5], in experiment [6] and in experiment [7] was inactive. Further, in experiment [8], the outcome was inactive.
Regarding `CC(C)(C)c1ccc(CSc2cnn(C(C)(C)C)c(=O)c2Cl)cc1`, the call in experiment [1], in [3], in experiment [5], in experiment [6], in experiment [7] and in [8] was inactive. In experiment [2], the AC50 was 0.00406 µM (active).
On to `CCCCNC(=O)OCC#CI`, for which the compound was classed as inactive in experiment [1], in [3], in experiment [5], in experiment [6] and in experiment [8]. Also, the AC50 in experiment [5] was 54.5 µM (active); in experiment [6], 28.8 µM (active); in [7], 47.8 µM (active) and 60.6 µM (active).

For orientation: AC50 means the concentration at which the activity in the assay is half-maximal.

The values above are taken from PubChem BioAssay (EPA / NIEHS).
